Where “and” joins values, the source holds several entries; their conditions need not be identical. Identical values can stand only once. Hit rate of the full screen: of about 5,500 compounds, about 2,000 (36%) were called active. Another 18% or so got no clear call; they are omitted. Cut-off read from the data, not from the text of the source: active = normalized growth mostly below about 0.91 (no sharp cut-off); inconclusive = no clear call, values can overlap the other calls; inactive = mostly above about 0.92. The list shows a part of the results.
Assay: chemical genetic growth profiling, strain panel (AID 1159580);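 note: tested at 20 µM; growth read once vehicle control cultures reached saturation at 30 °C; 1 = growth at the plate median or of vehicle wells; lower values mean less growth of the strain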
Conditions: growth OD

Measured: normalized growth

O=C(O)c1cc2cc(F)ccc2[nH]1
inactive: S. cerevisiae deletion strains, locus YJR075W, strain HOC1, hits give low values 1.01 | S. cerevisiae deletion strains, locus YKL009W, strain mrt4, hits give low values 1 | S. cerevisiae deletion strains, locus YKL068W, hits give low values 1.01 | S. cerevisiae deletion strains, locus YKL085W, strain MDH1 (second series), hits give low values 1.01 | S. cerevisiae deletion strains, locus YKL085W, strain MDH1, hits give low values 1.01 | S. cerevisiae deletion strains, locus YKL160W, strain elf1, hits give low values 0.974 | S. cerevisiae deletion strains, locus YKL190W, strain CNB1, hits give low values 0.999 | S. cerevisiae deletion strains, locus YKR001C, strain vps1, hits give low values 1.02 | S. cerevisiae deletion strains, locus YKR026C, strain gcn3, hits give low values 0.949 | S. cerevisiae deletion strains, locus YKR091W, strain srl3, hits give low values 0.968 | S. cerevisiae deletion strains, locus YLL001W, strain dnm1, hits give low values 0.976 | S. cerevisiae deletion strains, locus YLL026W, hits give low values 0.996 | S. cerevisiae deletion strains, locus YLL041C, strain sdh2, hits give low values 0.97 | S. cerevisiae deletion strains, locus YLR027C, strain aat2, hits give low values 0.99 | S. cerevisiae deletion strains, locus YLR039C, strain RIC1, hits give low values 1.02 | S. cerevisiae deletion strains, locus YLR058C, strain SHM2, hits give low values 1.01 | S. cerevisiae deletion strains, locus YLR102C, strain apc9, hits give low values 1.02 | S. cerevisiae deletion strains, locus YLR113W, strain HOG1, hits give low values 0.948 | S. cerevisiae deletion strains, locus YLR221C, strain rsa3, hits give low values 0.986 | S. cerevisiae deletion strains, locus YLR258W, strain gsy2, hits give low values 0.987 | S. cerevisiae deletion strains, locus YLR262C, strain YPT6 (second series), hits give low values 1 | S. cerevisiae deletion strains, locus YLR262C, strain YPT6, hits give low values 1.04 | S. cerevisiae deletion strains, locus YLR268W, strain sec22, hits give low values 1.02 | S. cerevisiae deletion strains, locus YLR320W, strain mms22, hits give low values 1.01 | S. cerevisiae deletion strains, locus YLR330W, strain CHS5, hits give low values 1.01 | S. cerevisiae deletion strains, locus YLR342W, strain FKS1 (second series), hits give low values 1.01 | S. cerevisiae deletion strains, locus YLR342W, strain FKS1, hits give low values 0.98 | S. cerevisiae deletion strains, locus YLR357W, strain rsc2, hits give low values 0.976 | S. cerevisiae deletion strains, locus YLR370C, strain arc18, hits give low values 0.989 | S. cerevisiae deletion strains, locus YLR371W, strain rom2, hits give low values 1.01 | S. cerevisiae deletion strains, locus YLR384C, strain iki3, hits give low values 0.965 | S. cerevisiae deletion strains, locus YLR418C, strain cdc73, hits give low values 1.05 | S. cerevisiae deletion strains, locus YML016C, strain PPZ1, hits give low values 1.01 | S. cerevisiae deletion strains, locus YML032C, strain rad52, hits give low values 1.02 | S. cerevisiae deletion strains, locus YML120C, strain ndi1, hits give low values 0.995 | S. cerevisiae deletion strains, locus YML124C, strain tub3, hits give low values 1.01 | S. cerevisiae deletion strains, locus YMR058W, strain fet3, hits give low values 0.985 | S. cerevisiae deletion strains, locus YMR078C, strain ctf18, hits give low values 1.02 | S. cerevisiae deletion strains, locus YMR125W, strain sto1, hits give low values 0.948 | S. cerevisiae deletion strains, locus YMR129W, hits give low values 0.982 | S. cerevisiae deletion strains, locus YMR205C, strain PFK2, hits give low values 1.03 | S. cerevisiae deletion strains, locus YMR223W, strain ubp8, hits give low values 1.02 | S. cerevisiae deletion strains, locus YMR231W, strain pep5, hits give low values 0.992 | S. cerevisiae deletion strains, locus YMR263W, strain SAP30, hits give low values 1.01 and 0.999 | S. cerevisiae deletion strains, locus YMR307W, strain GAS1, hits give low values 1.05 | S. cerevisiae deletion strains, locus YNL067W, strain RPL9B, hits give low values 1.02 | S. cerevisiae deletion strains, locus YNL071W, strain lat1, hits give low values 0.984 | S. cerevisiae deletion strains, locus YNL128W, strain TEP1, hits give low values 1 | S. cerevisiae deletion strains, locus YNL153C, strain GIM3, hits give low values 1.01 | S. cerevisiae deletion strains, locus YNL175C, strain NOP13, hits give low values 0.952 | S. cerevisiae deletion strains, locus YNL183C, strain NPR1, hits give low values 0.908 | S. cerevisiae deletion strains, locus YNL197C, strain WHI3, hits give low values 0.949 | S. cerevisiae deletion strains, locus YNL209W, strain ssb2, hits give low values 0.983 | S. cerevisiae deletion strains, locus YNL224C, strain SQS1, hits give low values 0.973 | S. cerevisiae deletion strains, locus YNL233W, strain BNI4, hits give low values 1.01 | S. cerevisiae deletion strains, locus YNL248C, strain rpa49, hits give low values 0.969 | S. cerevisiae deletion strains, locus YNL250W, strain rad50, hits give low values 1.01 | S. cerevisiae deletion strains, locus YNL271C, strain bni1, hits give low values 1.01 | S. cerevisiae deletion strains, locus YNL298W, strain CLA4, hits give low values 1.03 | S. cerevisiae deletion strains, locus YNL307C, strain MCK1, hits give low values 1.02 | S. cerevisiae deletion strains, locus YNL322C, strain KRE1 (second series), hits give low values 0.99 | S. cerevisiae deletion strains, locus YNL322C, strain KRE1, hits give low values 1.01 and 0.971 | S. cerevisiae deletion strains, locus YNR049C, strain mso1, hits give low values 0.97 | S. cerevisiae deletion strains, locus YNR052C, strain pop2, hits give low values 1.02 | S. cerevisiae deletion strains, locus YOL006C, strain TOP1, hits give low values 1.05 | S. cerevisiae deletion strains, locus YOL012C, strain htz1 0.97 | S. cerevisiae deletion strains, locus YOL147C, strain pex11, hits give low values 1.01 | S. cerevisiae deletion strains, locus YOR001W, strain rrp6, hits give low values 0.961 | S. cerevisiae deletion strains, locus YOR061W, strain CKA2, hits give low values 1.01 | S. cerevisiae deletion strains, locus YOR069W, strain VPS5, hits give low values 0.998 | S. cerevisiae deletion strains, locus YOR070C, strain gyp1, hits give low values 1 | S. cerevisiae deletion strains, locus YOR080W, strain dia2, hits give low values 0.977 | S. cerevisiae deletion strains, locus YOR083W, strain WHI5 (second series), hits give low values 0.964 | S. cerevisiae deletion strains, locus YOR083W, strain WHI5, hits give low values 0.965 | S. cerevisiae deletion strains, locus YOR106W, strain vam3, hits give low values 0.972 | S. cerevisiae deletion strains, locus YOR136W, strain idh2, hits give low values 1.02 | S. cerevisiae deletion strains, locus YOR144C, strain elg1, hits give low values 1.01 | S. cerevisiae deletion strains, locus YOR184W, strain ser1, hits give low values 1.02 | S. cerevisiae deletion strains, locus YOR231W, strain MKK1, hits give low values 0.986 | S. cerevisiae deletion strains, locus YOR265W, strain rbl2, hits give low values 0.98 | S. cerevisiae deletion strains, locus YOR270C, strain vph1, hits give low values 1.03 | S. cerevisiae deletion strains, locus YOR290C, strain snf2, hits give low values 0.946 | S. cerevisiae deletion strains, locus YOR316C, strain cot1, hits give low values 1.02 | S. cerevisiae deletion strains, locus YPL051W, strain arl3, hits give low values 0.997 | S. cerevisiae deletion strains, locus YPL055C, strain LGE1, hits give low values 1.01 and 1.02 | S. cerevisiae deletion strains, locus YPL078C, strain atp4, hits give low values 0.956 | S. cerevisiae deletion strains, locus YPL106C, strain sse1, hits give low values 0.938 | S. cerevisiae deletion strains, locus YPL240C, strain hsp82, hits give low values 0.963 | S. cerevisiae deletion strains, locus YPL241C, strain CIN2, hits give low values 0.992 and 0.993 | S. cerevisiae deletion strains, locus YPL256C, strain CLN2, hits give low values 1.01 | S. cerevisiae deletion strains, locus YPR119W, strain clb2, hits give low values 1.01 | S. cerevisiae deletion strains, locus YPR141C, strain kar3, hits give low values 1.01 | S. cerevisiae deletion strains, locus YPR163C, strain tif3, hits give low values 1.01 | S. cerevisiae deletion strains, locus YPR167C, strain met16, hits give low values 1.02 | S. cerevisiae deletion strains, strain wtn01, hits give low values 1.02 | S. cerevisiae strains, strain wild type, hits give low values 0.979

From PubChem BioAssay AID1159580 (chemical genetic matrix, 2015)
